Source: PubChem BioAssay (several laboratories)
Most compounds without a hit are left out; they make up all but 3.8% or so of the library.
Mdm2-MdmX inh: inhibitors of human Mdm2-MdmX association, primary screen, cell-based, luminescence, split luciferase, SaOS-2, uHTS. inhibition, % at 8 µM. SaOS-2 split-luciferase Mdm2/MdmX complementation. Protein Mdm4 (Homo sapiens) + E3 ubiquitin-protein ligase Mdm2 (Homo sapiens), …. actives 3% (n = 330,000). AID 485346, 2010;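 active = inhibition of at least 50% at 8 µM in the primary screen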
Target sequence (O15151 whole entry, looked up): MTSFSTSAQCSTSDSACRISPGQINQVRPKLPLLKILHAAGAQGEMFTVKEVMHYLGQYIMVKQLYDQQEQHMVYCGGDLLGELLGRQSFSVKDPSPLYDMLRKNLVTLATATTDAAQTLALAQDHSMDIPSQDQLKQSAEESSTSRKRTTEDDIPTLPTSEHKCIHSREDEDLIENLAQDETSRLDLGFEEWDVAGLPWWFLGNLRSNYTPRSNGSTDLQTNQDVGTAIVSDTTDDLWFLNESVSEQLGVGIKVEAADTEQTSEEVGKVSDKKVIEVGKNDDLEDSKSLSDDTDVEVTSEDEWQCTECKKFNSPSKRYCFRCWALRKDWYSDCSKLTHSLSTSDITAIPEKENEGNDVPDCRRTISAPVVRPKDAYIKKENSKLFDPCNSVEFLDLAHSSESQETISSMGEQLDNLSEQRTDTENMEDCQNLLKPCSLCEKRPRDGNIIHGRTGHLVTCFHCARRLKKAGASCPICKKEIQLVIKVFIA
Target sequence (Q00987 whole entry, looked up): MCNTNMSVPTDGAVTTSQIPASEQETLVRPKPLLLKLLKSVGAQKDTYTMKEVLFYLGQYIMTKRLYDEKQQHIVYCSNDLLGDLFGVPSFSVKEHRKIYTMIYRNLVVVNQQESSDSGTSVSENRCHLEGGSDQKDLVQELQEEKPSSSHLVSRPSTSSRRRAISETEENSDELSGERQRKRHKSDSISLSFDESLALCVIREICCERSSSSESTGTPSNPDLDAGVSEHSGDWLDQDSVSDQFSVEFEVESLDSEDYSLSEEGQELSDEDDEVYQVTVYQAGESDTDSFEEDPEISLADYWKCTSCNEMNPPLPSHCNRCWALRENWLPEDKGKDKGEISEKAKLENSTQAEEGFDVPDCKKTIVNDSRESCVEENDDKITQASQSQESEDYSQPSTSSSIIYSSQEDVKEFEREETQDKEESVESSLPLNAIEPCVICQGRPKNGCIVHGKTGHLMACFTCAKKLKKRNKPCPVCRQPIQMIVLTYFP
Jurkat NFkB inh: inhibitors of induced NF-kB luciferase reporter, primary screen, TCR NF-kB activation inhibitor project, cell-based, luminescence, uHTS; Jurkat, PMA/ionomycin-induced NF-kB luciferase reporter; inhibition, % at 4 µM; actives 0.53% (n = 330,000); AID 435003, 2010; in the data active = inhibition above about 50%
697 NFkB inh: inhibitors of PMA/ionomycin-induced NF-kB reporter, 697 cells, primary screen, B-cell NF-kB inhibitor project, cell-based, luminescence, uHTS; 697 B-cell NF-kB luciferase reporter, 16 h; AID 435022, 2010; actives 0.33% (n = 330,000); inhibition, % at 4 µM; in the data active = inhibition above about 35%
Shn3 3UTR inh: reduction of Shn3 3'UTR firefly luciferase signal, primary screen, Schnurri-3 inhibitor project, cell-based, Clone20 osteoblasts, set 2; actives 0.52% (n = 360,000); inhibition, % at 12.5 µM; AID 588674, 2011; Clone20 osteoblast Shn3 3'UTR firefly luciferase, 24 h;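 active = mean inhibition of at least 75% with every replicate also reaching 75%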;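 also: 0% = median of neutral control wells and 100% = pilot-screen positive control compound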
Gli-Sufu antag: Gli-Sufu pathway antagonists, primary screen, luciferase luminescence, Sufu-KO-LIGHT cells, uHTS; Sufu-KO-LIGHT fibroblasts, Gli luciferase reporter luminescence; inhibition, % at 5 µM; actives 0.74% (n = 340,000);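 active = inhibition above about 55%, limit read from the data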;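 also: 0% = DMSO-treated cells and 100% = wells with medium but no cells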
Mdm2-MdmX conf: Mdm2-MdmX complex disruptors, retested hits, confirmation, luminescence, single concentration; shares compounds with Mdm2-MdmX inh; Mdm2-MdmX binding, luminescent assay; inhibition, % at 8 µM; actives 55% (n = 10,000); AID 489028, 2010; in the data active = inhibition above about 40%
FLuc counter: full-length luciferase signal inhibition, confirmation, counter-screen for Mdm2/MdmX interaction inhibitor project, cell-based, single concentration, SaOS-2. AID 504607, 2011. actives 77% (n = 6,200). shares compounds with Mdm2-MdmX inh. SaOS-2 full-length luciferase counterscreen, luminescence. inhibition, % at 8 µM;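 active = mean inhibition at 8 µM reaching about 37%, which flags the compound as non-specific, limit read from the data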;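 also: p53-null SaOS-2 cells with luciferase driven by a doxycycline-inducible promoter; compound on cells about two nights before reading with doxycycline added after day one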
An asterisk follows results filed as active; / = no result given.

SMILES	Mdm2-MdmX inh	Jurkat NFkB inh	697 NFkB inh	Shn3 3UTR inh	Gli-Sufu antag	Mdm2-MdmX conf	FLuc counter
O=C1c2ccccc2C2N1CCCN2C(=O)c1sc2ccccc2c1Cl (centres undefined)	/	/	/	-1	/	/	/
CCCC(=O)Nc1ccc(Cc2ccc(NC(=O)CCC)c(C(=O)O)c2)cc1C(=O)O	-34	11	1	14	5	/	/
CCOC(=O)c1nnc(-c2ccc(C)cc2)nc1Oc1ccccc1Cl	51*	-11	-16	-27	-9	-2	/
CCc1nc2c(OCC(=O)N3CCOCC3)cccn2c1N(C=O)Cc1ccccc1	/	/	/	-9	/	/	/
CCOC(=O)C1CCCN(C(=O)c2cc(F)cc(F)c2)CC1 (centres undefined)	/	/	/	-19	/	/	/
CC(C)CCNC(=O)C(c1ccncc1)N(Cc1cccs1)C(=O)Cn1nnc(-c2ccc(F)cc2)n1 (centres undefined)	68*	5	-47	48	5	60*	26
O=C(NCCc1ccccc1)C1CCC(CNc2nc(=S)[nH]c3ccccc23)CC1 (centres undefined)	96*	-4	-26	11	5	6	/
Cc1ccc(NC(=O)CCOc2ccccc2C)cc1F	-45	-21	-14	-44	-8	/	/
CCOC(=O)N1CCC(NC(=O)c2cnn3c(C(F)(F)F)cc(-c4cccc(OC)c4)nc23)CC1	61*	-1	-8	/	-8	13	/
Cn1nc(C(=O)OCc2ccc(Br)cc2F)c2ccccc2c1=O	-18	0	-27	4	5	/	/
COc1ccc(S(=O)(=O)N2CCOCC2)cc1NC(=O)Cc1coc2cc(C)c(C)cc12	13	-18	-5	13	13	/	/
CC(=O)Nc1ccc(C(=O)c2ccccc2)cc1	21	-12	12	-4	10	/	/
Cc1ccc(C(=O)OCC(=O)N(C)C2CCS(=O)(=O)C2)cc1[N+](=O)[O-] (centres undefined)	-11	-3	-40	4	-5	/	/
COc1ccc(S(=O)(=O)N2c3ccccc3OCC2C(C)(C)C)cc1 (centres undefined)	58*	4	-14	-15	-1	47*	45*
CN(C(=O)CSc1cc(C(=O)c2nccn2C)c2ccccc2n1)c1ccccc1	53*	8	25	/	-8	63*	81*
O=C(CN1C(=O)c2ccccc2S1(=O)=O)Nc1cccc(S(=O)(=O)N2CCCCC2)c1	-2	-12	7	-22	0	/	/
CCOC(=O)C1=C(C)n2c(s/c(=C/c3cccc([N+](=O)[O-])c3)c2=O)=NC1c1ccc(O)c(OC)c1 (centres undefined)	82*	16	20	-20	13	77*	26
CCC1CCCCN1CCCNC(=O)c1cn(CC)c2ccc(S(=O)(=O)N3CCc4ccccc4C3)cc2c1=O (centres undefined)	90*	13	5	19	33	50*	55*
COc1ccc(NC(=O)Cn2ncn3nc(-c4ccc(OC)cc4)cc3c2=O)cc1	80*	-9	-11	1	-12	20	90*
Cc1cc(Br)ccc1NC(=O)CN(C)C(=O)C1=COCCO1	-19	-6	6	6	-14	/	/
CC(=O)Nc1ccc(NC(=O)c2ccc(NC(=O)c3ccccc3)cc2)cc1	62*	-2	20	-16	22	17	/
C/C(=N\O)C(C)(C)Nc1cccc(F)c1	14	-10	4	0	0	/	/
COc1ccc([N+](=O)[O-])cc1COc1ccc2c(-c3ccccc3)cc(=O)oc2c1	52*	-1	-12	2	-17	-18	/
CCOC(=O)c1sc(NC(=O)C2CC2)cc1C	-38	0	3	6	-4	/	/
Cc1ccnc(N/C=C(\C#N)c2nc(-c3cccc(Br)c3)cs2)c1	53*	3	-6	2	2	-5	/
SMILES	Mdm2-MdmX inh	Jurkat NFkB inh	697 NFkB inh	Shn3 3UTR inh	Gli-Sufu antag	Mdm2-MdmX conf	FLuc counter
CN1CCN(NC(=O)c2cc(Br)ccc2Cl)CC1	15	-10	-10	-9	0	/	/
CCOC(=O)c1c(NC(=O)c2cc(-c3ccc(O)cc3)on2)sc(C(C)=O)c1C	70*	6	13	-1	13	5	/
O=C(N/N=C/c1sc(N2CCOCC2)nc1-c1ccccc1)c1ccccc1O	7	9	29	30	-1	/	/
Clc1ccc(Sc2cc(Cl)c(-c3ccccc3)nn2)cc1	1	-24	-11	12	8	/	/
NC(=O)c1[nH]cnc1N	-5	6	6	8	19	/	/
Cc1ccc(C)c(-c2cc(C(=O)Nc3sc(C)c(C)c3C(N)=O)c3ccccc3n2)c1	51*	-1	0	16	4	18	/
CCOc1ccc(NC(=O)CN(C)C(=O)c2c(-c3c(F)cccc3Cl)noc2C)cc1OCC	10	-6	-2	-15	18	/	/
COc1ccc([C@H]2CC(=O)C=C(c3cc(OC)ccc3OC)C2)cc1	51*	44	-23	8	6	51*	54*
c1ccc(-c2sc3ccccc3c2-c2ccc(OCCN3CCOCC3)cc2)cc1	7	5	5	3	5	/	/
Cc1cc(C(=O)Nc2ccc3ccccc3c2)oc1C	-159	-138	-174	-65	-130	/	/
O=C(Nc1ccccc1)c1nc[nH]c1C(=O)NCCCCNC(=O)c1[nH]cnc1C(=O)Nc1ccccc1	77*	1	10	11	8	45*	90*
N#C/C(=C\Nc1ccc2cn[nH]c2c1)c1nc(-c2ccc(Cl)cc2)cs1	50*	-4	1	29	-4	14	/
CCc1cccc(N(C)C(N)=Nc2cccc3ccccc23)c1	53*	3	23	-4	-4	35	/
Cc1nc2c(-c3ccc(Cl)cc3)c(C)[nH]n2c(=O)c1Cc1ccccc1	53*	4	16	38	20	61*	55*
COc1ccc(NC(=O)COC(=O)C2CC2)cc1S(=O)(=O)N1CCCCC1	28	3	17	-13	-11	/	/
Cc1nc(NC(=O)CSc2nc3cccnc3n2C2CCCCC2)sc1C	57*	-5	-37	1	2	19	96*
Cc1cc(C)cc(NC(=S)NCc2ccc3[nH]c4c(c3c2)CCCC4)c1	83*	0	-121	8	1	21	/
